SMN2 splice enh: SMN2 splice variant enhancement; HEK293 SMN2-luciferase splicing reporter, luminescence, 30-36 h; 210,000 tested, 2.8% active; Potency, µM (titrated, usually from 46.1 µM), for inactives: at the highest dose activity change, positive = activation, actives largely listed as activators; note: % of control where 0% means no effect; nearly all actives have a fitted effect of over 55% in size
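HEK293 cells carry an SMN2 minigene-luciferase reporter in which exon 7 inclusion puts luciferase in frame. Cells were seeded at 2000 cells/well, attached for 10-12 hours, then exposed to compounds for 30-36 hours at 37C before ONE-Glo luminescence.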
ELG1 DNA repair: blocks ELG1-dependent DNA repair in HEK293T cells; HEK293T ELG1-luciferase reporter, luminescence, 16 h; DNA damage induced by 5-fluorouridine; Potency, µM (titrated, usually from 46.1 µM), for inactives: top-dose activity change, negative = inhibition, hits mostly inhibitors; 330,000 tested, 2.3% active; AID 504467; note: % is set by controls: 0 for no effect and ±100 for the full control effect; nearly all actives have a fitted effect of over 55% in size
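Luminescence from the luciferase reporter, measured 30 min after ONE-Glo reagent at room temperature, was the read-out. Beforehand, 2,000 cells per well were exposed for 16 hr at 37 °C to 5-fluorouridine together with compound or vehicle.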
Rab9 prom act: activates the Rab9 promoter; Huh7 Rab9 promoter-luciferase reporter, luminescence, 24 h; Potency, µM (series often up to 9.22 µM), for the others: top-dose activation, negative = inhibition, most hits filed as activators; 320,000 tested, 2.8% active; AID 485297; note: % of control where 0% means no effect; nearly all actives have a fitted effect of over 60% in size
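Steps: seed 1500 Huh7 Rab9-luc cells per well, rest 2 h at 37 °C; add compound in DMSO; incubate 24 h; add luciferase reagent, 10 min ambient; read luminescence.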
NPC1 prom act: activates the NPC1 promoter; 320,000 tested, 2.4% active; Huh7 NPC1 promoter luciferase reporter, 24 h; Potency, µM (titrated, usually from 9.22 µM), inactives show at the highest dose activation, usual class: activators; AID 485313; note: % of control where 0% means no effect; nearly all actives have a fitted effect of over 60% in size
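In 1536-well qHTS, Huh7 cells harboring an NPC1 promoter–luciferase construct received compound for 24 h; activation was quantified by luminescence following luciferase reagent addition.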
FLuc counter: inhibits or activates purified firefly luciferase, miR-21 counter-screen; P08659; AID 588342; 360,000 tested, 6.9% active; purified FLuc, Km substrates, luminescence inhibition; Potency, µM (titrated, usually from 57.5 µM), for the others: at the top dose activity change, negative = inhibition, usual class: inhibitors;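 note: plate controls were vehicle for no effect and reference inhibitor for full effect; nearly all actives have a fitted effect of over 55% in size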
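Biochemical qHTS of compounds, final roughly 60 µM downward over six points, against 10 nM purified firefly luciferase using Km concentrations of substrates (10 uM D-luciferin, 10 uM ATP) in Tris acetate pH 7.5 buffer; luminescence output.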
ELG1 genotox: inducers of genotoxicity in HEK293T ELG1-luciferase cells; 330,000 tested, 1.3% active; HEK293T ELG1-luciferase reporter, luminescence, 16 h; Potency, µM (top dose mostly 46 µM), for inactives: top-dose activity change, positive = activation, usual class: activators; note: % of control where 0% means no effect; nearly all actives have a fitted effect of over 60% in size
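Reporter readout depends on ELG1 protein level, which increases with genetic stress. After 16 hr compound exposure at 37 °C, luciferase activity was quantified using ONE-Glo.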
ELG1 FLuc counter: luciferase inhibition in cell-free luciferin readout for ELG1 hits; Potency, µM (series often up to 46.1 µM), inactives show top-dose activity change, negative = inhibition, usual class: inhibitors; 350 tested, 3% active; AID 624247; shares compounds with ELG1 DNA repair; cell-free firefly luciferase luminescence counter-screen, ViewLux; note: % is set by controls: 0 for no effect and ±100 for the full control effect
ELG1 Luc conf: human ELG1 repair inhibition, luciferase-tagged ELG1 confirmation | Potency, µM (top dose mostly 46.1 µM), inactives show top-dose activity change, negative = inhibition, usual class: inhibitors | HEK293T ELG1-luciferase levels, luminescence; cells co-treated with 5-fluorouridine | shares compounds with ELG1 DNA repair | 670 tested, 68% active | AID 624248; note: % is set by controls: 0 for no effect and ±100 for the full control effect; nearly all actives have a fitted effect of over 55% in size
ELG1 MMS Luc: confirmation of human ELG1 repair inhibitors, MMS stimulated | shares compounds with ELG1 DNA repair | HEK293T luciferase-tagged ELG1 level, MMS stimulated | Potency, µM (titrated, usually from 46.1 µM), inactives show top-dose activity change, negative = inhibition, hits mostly inhibitors | 670 tested, 53% active; note: % is set by controls: 0 for no effect and ±100 for the full control effect; nearly all actives have a fitted effect of over 60% in size
ELG1 5FU viab: confirmation of ELG1 repair inhibitors: viability with 5FU | AID 624250 | shares compounds with ELG1 DNA repair | 670 tested, under 10 active | cell viability with 5-FU, ELG1-dependent repair | Potency, µM (titrated, usually from 46.1 µM), inactives show at the highest dose activity change, negative = viability loss, usual class: cytotoxic;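 note: ELG1-luc HEK293T cells cotreated with 5-fluorouridine at 10 µM final; viability measured 16 h after compound addition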
ELG1 MMS viab: confirmation of ELG1 repair inhibitors: viability with MMS; shares compounds with ELG1 DNA repair; Cell viability with MMS, ELG1-dependent DNA repair; Potency, µM (top dose mostly 46.1 µM), without a hit: at the top dose activity change, negative = viability loss, hits mostly cytotoxic; 670 tested, 33% active; AID 624251;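 note: ELG1-luc HEK293T cells co-treated with 10 µM MMS; viability read 16 h after compound addition; % is set by controls: 0 for no effect and ±100 for the full control effect; nearly all actives have a fitted effect of over 60% in size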
ELG1 unstim viab: counter-screen for ELG1 repair inhibitors: unstimulated cell viability; shares compounds with ELG1 DNA repair; cell viability counter-screen, unstimulated, luminescence; Potency, µM (top dose mostly 45.9 µM), for the others: at the top dose activity change, negative = loss of viability, usual class: cytotoxic; 900 tested, 8% active;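 note: compound exposure lasted 16 hours before reading; % is set by controls: 0 for no effect and ±100 for the full control effect; nearly all actives have a fitted effect of over 55% in size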
FLuc biochem: firefly luciferase inhibition counter-screen. shares compounds with ELG1 DNA repair. purified firefly luciferase, luminescence counter-screen. Potency, µM (top dose mostly 57.5 µM), for inactives: at the top dose activity, negative = inhibition, most hits filed as inhibitors. 350 tested, 10% active. AID 624253; note: % is set by controls: 0 for no effect and ±100 for the full control effect
Numbers without * were called inactive; ? = inconclusive; nt = no result shown; [ ] = dose if it differs, or a comment. Sampled rows, rich in hits. Any-hit rate of the full collection: about 9.3%. Calls come from the whole dose curve; as a rule, active = well fitted curve in the direction sought with a large enough effect; inconclusive = small, poorly fitted or top-dose-only effect, or another doubt; inactive = no such curve, though single readings can be large; an effect the other way counts as inactive or inconclusive. Potency is the fitted concentration of half-maximal effect.

SMILES	SMN2 splice enh	ELG1 DNA repair	Rab9 prom act	NPC1 prom act	FLuc counter	ELG1 genotox	ELG1 FLuc counter	ELG1 Luc conf	ELG1 MMS Luc	ELG1 5FU viab	ELG1 MMS viab	ELG1 unstim viab	FLuc biochem
CCN(CC)C(=O)c1ccc(-c2nnc(Nc3ccc(O)cc3)c3ccccc23)cc1	nt	?	-2%	-1%	-1%	-14%	nt	nt	nt	nt	nt	nt	nt
COc1ccc(C(=O)CC(=O)C(=O)Nc2ccc(Cl)cc2)cc1	nt	?	-5%	-3%	-1%	-6%	nt	nt	nt	nt	nt	nt	nt
Cc1cc(=O)oc2cc(OC(C)C(=O)NCCCN3CCCC3=O)c(Cl)cc12 (stereo unspecified)	nt	9%	3%	-2%	0%	2%	nt	nt	nt	nt	nt	nt	nt
COc1cc(NC(=O)c2cnc3c(-c4ccc(F)cc4)c(C)nn3c2C)cc(OC)c1	nt	nt	nt	nt	-13%	nt	nt	nt	nt	nt	nt	nt	nt
Cc1nn(-c2ccc(C(=O)N3CCN(S(=O)(=O)c4ccccc4C(F)(F)F)CC3)cc2)c(C)c1Cl	nt	3.3µM*	-14%	-7%	4%	-2%	nt	7.1µM*	?	?	?	?	nt
Cc1cc(C)c(S(=O)(=O)c2c(C)cccc2C)c(Cl)n1	-25%	-29%	-3%	-8%	-1%	-10%	nt	nt	nt	nt	nt	nt	nt
COc1ccc(NC(=O)NC2CCCCCCC2)c(OC)c1	nt	?	17%	1%	?	13%	nt	nt	nt	nt	nt	nt	nt
O=C(CC1OC(=O)c2ccccc21)Nc1cc(Cl)ccc1N1CCOCC1 (stereo unspecified)	nt	4.1µM*	nt	nt	nt	-6%	nt	?	-1%	4%	2%	-7%	nt
O=C(CSCC(=O)N1CCN(c2ccccc2)CC1)Nc1nc(-c2ccc(Cl)s2)cs1	-27%	?	-2%	12%	-2%	?	17%	nt	nt	nt	nt	?	-3%
CCc1nc2ccccc2n1Cc1ccc(OC)c(OC)c1	-16%	-2%	-1%	0%	-1%	6%	nt	nt	nt	nt	nt	nt	nt
COc1ccc(/C=C/C(=O)O/N=C(\N)c2ccccn2)cc1OC	nt	?	nt	nt	nt	?	nt	nt	nt	nt	nt	-9%	nt
Cc1cc(C)c(C#N)c(SCC(=O)Nc2cc(C)on2)n1	nt	?	nt	nt	nt	18µM*	nt	nt	nt	nt	nt	-4%	nt
CCOC(=O)c1c(NC(=O)Cn2cc([N+](=O)[O-])cn2)sc2c1CCC2	-18%	1.8µM*	3%	-1%	6%	1%	nt	-9%	18µM*	5%	7.9µM*	?	nt
Cc1ccc(N(CC(=O)NCCSc2ccccc2)S(=O)(=O)c2ccc(F)cc2)cc1	-40%	nt	nt	nt	3%	nt	nt	nt	nt	nt	nt	nt	nt
CC(C)C(=O)N1CCC2(CC1)Oc1ccc(Cl)cc1C(=O)C21CC(c2ccc(Cl)cc2)=NO1 (stereo unspecified)	nt	2.6µM*	-5%	-11%	-1%	-1%	nt	10µM*	-15%	?	-6%	?	nt
Cc1cc2ncc(-c3ccccc3)nc2cc1C	5µM*	?	0.79µM*	1.3µM*	0.6µM*	1.6µM*	nt	nt	nt	nt	nt	?	nt
COc1cccc(-c2nc(-c3ccc4c(c3)-c3ccccc3S4(=O)=O)c(-c3ccccc3)[nH]2)c1OC	3%	2.6µM*	-2%	-12%	-10%	0%	nt	3.5µM*	-16%	?	?	-2%	nt
CCCNC(=O)C(=O)Nc1ccc2c(c1)N(S(=O)(=O)c1cccs1)CCC2	nt	3.3µM*	-22%	-25%	7%	-2%	nt	16µM*	5.6µM*	?	?	-10%	nt
Cc1sc(NC(=O)c2ccco2)c(C(c2cccnc2)N2CCN(c3ccc(F)cc3)CC2)c1C (stereo unspecified)	-68%	-16%	-9%	-14%	0%	0.52µM*	11%	nt	nt	nt	nt	-12%	-1%
Cc1ccc(N2CCOCC2)c2c1C(=O)c1ccccc1C2=O	-52%	?	-3%	-5%	-2%	1%	nt	nt	nt	nt	nt	nt	nt
COc1ccc(NC(=S)Nc2ccc(C)c(S(=O)(=O)N3CCCCC3)c2)cc1	-13%[1.84 µM]	-14%	-1%	-9%	2%	2%	nt	nt	nt	nt	nt	nt	nt
Nc1ncnc2c1c(I)cn2C1OC(CO)C(O)C1O (stereo unspecified)	-90%	nt	nt	nt	nt	nt	?	0.4µM*	1µM*	18%	?	-8%	5%
Cc1ccc(CNC(=O)c2oc3ccc(S(=O)(=O)N4CCC5(CC4)OCCO5)cc3c2C)cc1	-48%	0.82µM*	-11%	-2%	4%	-36%	?	3.5µM*	14µM*	?	22µM*	?	-1%

Source: PubChem BioAssay
